# Measurements as given in PubChem BioAssay.
# Values without a mark were called inactive. The list shows a part of the results. Calls of active or inactive are those of the source.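 How the source made its calls, unless noted: active means inhibition above a limit from the primary screen, the mean over all compounds plus 3 SD (cut at about 19% in these data); inactive means the rest.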
# How the values were obtained:
# [1] = tested on: Fam108b (Abhd17b) serine hydrolase [Mus musculus]; test: inhibition of Fam108b (Abhd17b) hydrolase – biochemical, fluorescence polarization, triplicate, counter-screen for RBBP9 inhibitor project, confirmation (AID 1978); settings: recombinant Fam108b, FP-Rh probe fluorescence polarization; at 9.51 µM; hits give high values;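 further: 0% = median of active Fam108b wells and 100% = catalytically dead S170A mutant; inhibitors free the probe so polarization falls as inhibition rises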
# [2] = target: Toll-like receptor 9 (Homo sapiens) (UniProt Q9NR96); test: disruptors of TLR9 binding to MyD88 – cell-based, CHO, BLA complementation, fluorescence, triplicate, confirmation (AID 540250;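 active means mean inhibition across three repeats above about 21% taken from the earlier screen, limit read from the data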;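 further: blue over green emission ratio reports constitutive TLR9 MyD88 association via BLA complementation; 0% = DMSO vehicle wells and 100% = clavulanate BLA inhibitor wells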); settings: CCF4 FRET ratio, at 4.98 µM, hits give high values
# [3] = BLA reporter readout interference – cell-based, fluorescence, artefact control for TLR9-MyD88 binding inhibitor project (AID 540251;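 active means mean inhibition above a 50% cutoff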;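 further: counterscreen of TLR9-MyD88 hits on CMV-driven BLA in CHO-K1 cells; 0% = DMSO alone and 100% = clavulanate blocking BLA; higher means less blue over green ratio so more BLA blockade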); settings: CHO-BLA cells, CCF4 FRET ratio, at 4.98 µM, hits give high values
# [4] = CHO cell viability loss – luminescence, single concentration, cytotoxicity control for TLR9-MyD88 binding inhibitor project (AID 588336; in the data active means inhibition above about 11%); settings: TLR9-MyD88 CHO cells cytotoxicity, at 4.98 µM, hits give high values
# [5] = target: Glutathione S-transferase omega-1 (Homo sapiens) (UniProt P78417); test: recombinant GSTO1 blockers, retest – biochemical, fluorescence polarization, triplicate, counter-screen for RBBP9 inhibitor project, confirmation (AID 2176;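 active means inhibition above the primary screen's cutoff, its mean inhibition plus 3 SD, cut at about 35% in these data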;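 further: loss of polarization as inhibitors block binding of rhodamine sulfonate ester activity probe; 0% = GSTO1 with DMSO and 100% = wells lacking GSTO1 enzyme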); settings: recombinant GSTO1, probe fluorescence polarization; at 5.96 µM; hits give high values
# [6] = target: Serine protease HTRA1 (Homo sapiens) (UniProt Q92743); test: confirming inhibition of human HTRA1 – biochemical, fluorescence polarization, confirmation (AID 540248;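 active means mean inhibition over three repeats above a set limit taken from the earlier primary screen, cut at about 37% in these data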;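 further: 0% = HTRA1 with DMSO and 100% = wells lacking HTRA1; inhibitors block probe binding so polarization drops and inhibition rises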); settings: recombinant HTRA1, FP-rhodamine activity-based probe, at 5.96 µM, hits give high values
# [7] = target: (Lyso)-N-acylphosphatidylethanolamine lipase (Mus musculus) (UniProt Q8VD66); test: mouse ABHD4 hydrolase blockers, triplicate – biochemical, fluorescence polarization, confirmation (AID 720658;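 active means mean inhibition across replicates above the hit cutoff set in the primary screen, cut at about 30% in these data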;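 further: 0% = wild-type ABHD4 with DMSO and 100% = catalytically dead S159A mutant with DMSO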); settings: purified mABHD4, FP-Rh probe fluorescence polarization; at 8.92 µM; hits give high values
# [8] = target: Platelet-activating factor acetylhydrolase IB subunit alpha1 (Homo sapiens) (UniProt Q15102); test: inhibition of PAF acetylhydrolase 1B subunit 3 – biochemical, fluorescence polarization, human, confirmation (AID 493032;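 active means average inhibition over triplicate runs above the hit cutoff set in the earlier primary screen, cut at about 25% in these data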;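 further: 0% = enzyme with DMSO and 100% = wells lacking PAFAH1B3 protein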); settings: recombinant PAFAH1B3, FP-Rh activity-based probe, at 3.39 µM, hits give high values
# [9] = target: Bcl-2-like protein 1 (Homo sapiens) (UniProt Q07817); test: Bcl-xL BH3-peptide displacement, hit confirmation – biochemical, fluorescence polarization, counter-screen for MCL1 inhibitor project (AID 2166;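 active means inhibition above a cutoff equal to the mean inhibition of all tested compounds plus 3 SD, cut at about 30% in these data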); settings: GST-Bcl-xL / FITC-Bim BH3 peptide FP binding; at 10.9 µM; hits give high values
# [10] = target: Induced myeloid leukemia cell differentiation protein Mcl-1 (Homo sapiens) (UniProt Q07820); test: MCL1-BIM peptide interaction disruptors – biochemical, fluorescence polarization, triplicate, confirmation (AID 2168;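 active means inhibition above the average of all tested compounds plus 3 SD, cut at about 40% in these data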;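 further: 0% = DMSO wells and 100% = unlabeled Bim-BH3 control peptide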); settings: GST-MCL1 / FITC-Bim-BH3 fluorescence polarization; at 10.9 µM; hits give high values
# [11] = suppression of KLF5 promoter-driven luciferase – DLD-1 cells, luminescence, confirmation (AID 1834;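 active means inhibition above a set limit taken from the earlier primary screen, cut at about 63% in these data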;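 further: 0% = DMSO wells and 100% = LY294002 at 200 µM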); settings: DLD-1 KLF5 promoter firefly luciferase reporter, at 4 µM, hits give high values
# [12] = IEC-6 intestinal cell killing – luminescence, triplicate, cytotoxicity control for KLF5 inhibitor project (AID 1905; in the data active means inhibition above about 23%;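 further: cells exposed to compounds for 48 hours before viability read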); settings: IEC-6 rat intestinal cells, viability luminescence; at 4 µM; hits give high values
# [13] = BSA probe fluorescence interference – biochemical, TAMRA-labeled BSA, counter-screen for TCR-CD3 interaction inhibitor project (AID 652035; in the data active means inhibition above about 23%;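 further: 0% = buffer low control and 100% = reference high control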); settings: TAMRA-labeled BSA probe fluorescence counterscreen; at 9.4 µM; hits give high values
# [14] = tested on: T-cell receptor (TCR)-CD3 interaction, human; test: blockers of TCR binding to CD3 – biochemical, fluorescence, TAMRA-labeled TCR probe, confirmation (AID 652036; in the data active means inhibition above about 19%); settings: TAMRA-labeled TCR probe fluorescence binding assay; at 9.4 µM; hits give high values
# [15] = tested on: transactivating tegument protein VP16 (Human herpesvirus 1); test: compounds suppressing VP16-driven luciferase signal – cell-based, luminescence, single concentration, counter-screen for SRC2 inhibitor project (AID 652007; in the data active means inhibition above about 36%); settings: cell-based VP16 transactivation luciferase reporter, at 8.9 µM, hits give high values
# [16] = target: Nuclear receptor coactivator 2 (Homo sapiens) (UniProt Q15596); test: inhibition of GAL4-SRC2 driven luciferase expression – cell-based, luminescence, HEK293, triplicate, confirmation (AID 652008;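 active means mean inhibition above 46.5%, the solvent-only control mean plus 3 SD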;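 further: 0% = DMSO-treated cells and 100% = Gossypol at 36 µM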); settings: HEK293 GAL4-SRC2 luciferase reporter, at 8.9 µM, hits give high values
# [17] = VP16-driven transactivation reporter suppression – cell-based, luminescence, HEK293, counter-screen for COUP-TFII antagonist project (AID 687007; in the data active means inhibition above about 13%); settings: HEK293 Gal4-VP16 luciferase reporter, at 8.5 µM, hits give high values
# [18] = target: COUP transcription factor 2 (Homo sapiens) (UniProt P24468); test: retest of COUP-TFII reporter suppressors – cell-based, luciferase reporter, HEK293, triplicate, confirmation (AID 687008;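 active means mean inhibition over three repeats above a set limit taken from the earlier primary screen, cut at about 38% in these data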;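 further: 100% = cells given the luciferase reporter alone without the COUP-TF2 vector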); settings: HEK293 NGFI-A luciferase reporter, luminescence; at 8.5 µM; hits give high values
# [19] = target: Protein phosphatase methylesterase 1 (Homo sapiens) (UniProt Q9Y570); test: human PME-1 methylesterase inhibition confirmation – biochemical, fluorescence polarization, FP-Rh probe, triplicate (AID 2171;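 active means inhibition above the hit cutoff set in the earlier primary screen, cut at about 27% in these data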;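 further: 0% = enzyme with DMSO and 100% = wells lacking PME-1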); settings: recombinant PME-1, FP-Rh probe fluorescence polarization; at 5.9 µM; hits give high values
# [20] = target: Protein-arginine deiminase type-4 (Homo sapiens) (UniProt Q9UM07); test: protein arginine deiminase 4 blockade, retest – biochemical, fluorescence polarization, confirmation (AID 488796;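 active means mean inhibition across replicates above the hit cutoff set by the earlier primary screen, cut at about 15% in these data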;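 further: inhibitors block active-site labeling by the probe so polarization falls; 0% = PAD4 with probe and DMSO and 100% = probe without PAD4 enzyme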); settings: recombinant PAD4, RCA probe fluorescence polarization; at 6.36 µM; hits give high values
# [21] = target: Platelet-activating factor acetylhydrolase (Homo sapiens) (UniProt Q13093); test: inhibition of plasma PAF acetylhydrolase – biochemical, fluorescence polarization, human, confirmation (AID 463230;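 active means mean inhibition of the triplicate above the hit cutoff set for the earlier primary screen, cut at about 25% in these data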;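 further: 0% = enzyme with DMSO and 100% = wells lacking pPAFAH enzyme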); settings: recombinant pPAFAH, FP-Rh probe fluorescence polarization; at 3.39 µM; hits give high values
# [22] = target: Lytic switch protein BZLF1 (Epstein-Barr virus (strain B95-8)) (UniProt P03206); test: blockers of Zta-ZRE DNA complex – biochemical, fluorescence polarization, triplicate, confirmation (AID 2361;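 active means mean inhibition across triplicate runs above the hit threshold derived for the original primary screen, cut at about 33% in these data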;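 further: 0% = Zta with DMSO and 100% = wells lacking Zta protein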); settings: Zta-ZRE DNA binding, at 11.1 µM, hits give high values
# [23] = tested on: Epstein-Barr virus nuclear antigen 1 (EBNA-1), Human herpesvirus 4; test: blockers of EBV EBNA-1 binding to DNA – biochemical, fluorescence polarization, counter-screen for ZTA inhibitor project (AID 2362; call rule not given here); settings: EBNA-1 DNA binding, at 14.8 µM, hits give high values
# [24] = target: Insulin-degrading enzyme (Homo sapiens) (UniProt P14735); test: cellular IDE Abeta-cleavage inhibition – fluorescence polarization, HEK cells, FAbetaB substrate, confirmation (AID 435028;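 active means mean inhibition across triplicate wells above the cutoff set by the earlier primary insulin-degrading enzyme screen, cut at about 16% in these data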;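 further: 0% = DMSO wells and 100% = 60 µM reference IDE inhibitor Ii1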); settings: at 5.59 µM, hits give high values
# [25] = HEK cell viability loss – luminescence, cytotoxicity control for IDE inhibitor project (AID 449730; in the data active means inhibition above about 22%;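 further: 0% = vehicle wells and 100% = reference cytotoxic drug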); settings: HEK293 cytotoxicity, ATP luminescence; at 5.59 µM; hits give high values
# [26] = target: Nuclear receptor coactivator 3 (Homo sapiens) (UniProt Q9Y6Q9); test: NCOA3 GAL4-fusion reporter inhibition – cell-based, luminescence, quadruplicate, confirmation (AID 588792;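 active means mean inhibition over 43.08%, the solvent-only control mean plus 3 SD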;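 further: 0% = DMSO treated cells and 100% = gossypol at 36 µM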); settings: HEK293 GAL4-SRC3 luciferase reporter, at 3.6 µM, hits give high values
# [27] = tested on: transactivating tegument protein VP16 (Human herpesvirus 1), Gal4-VP16 luciferase reporter; test: repression of VP16-driven luciferase reporter – cell-based, luminescence, high throughput, counter-screen for SRC3 inhibitor project (AID 588794; in the data active means inhibition above about 30%); settings: mammalian cells, at 3.6 µM, hits give high values
# [28] = target: Nuclear receptor coactivator 1 (Homo sapiens) (UniProt Q15788); test: NCOA1 GAL4-fusion reporter inhibition – cell-based, luminescence, quadruplicate, confirmation (AID 588820;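 active means mean inhibition above 46.68%, the untreated control wells mean plus 3 SD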;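 further: 0% = DMSO wells and 100% = gossypol 36 µM treated wells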); settings: HEK293 GAL4-SRC1 luciferase reporter, at 3.6 µM, hits give high values
# [29] = repression of VP16-driven luciferase reporter – cell-based, luminescence, high throughput, counter-screen for SRC1 inhibitor project (AID 588824; in the data active means inhibition above about 25%); settings: cell-based VP16 transactivation luciferase luminescence; at 3.6 µM; hits give high values
# Sequence of Glutathione S-transferase omega-1 (Homo sapiens) (P78417 whole entry, looked up): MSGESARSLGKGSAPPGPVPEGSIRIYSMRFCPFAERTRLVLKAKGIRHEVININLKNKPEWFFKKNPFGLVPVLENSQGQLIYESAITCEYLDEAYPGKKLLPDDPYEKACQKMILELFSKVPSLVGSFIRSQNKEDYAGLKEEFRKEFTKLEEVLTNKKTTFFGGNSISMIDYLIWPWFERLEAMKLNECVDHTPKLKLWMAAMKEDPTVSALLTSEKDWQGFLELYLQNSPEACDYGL
# Sequence of Protein phosphatase methylesterase 1 (Homo sapiens) (Q9Y570 whole entry, looked up): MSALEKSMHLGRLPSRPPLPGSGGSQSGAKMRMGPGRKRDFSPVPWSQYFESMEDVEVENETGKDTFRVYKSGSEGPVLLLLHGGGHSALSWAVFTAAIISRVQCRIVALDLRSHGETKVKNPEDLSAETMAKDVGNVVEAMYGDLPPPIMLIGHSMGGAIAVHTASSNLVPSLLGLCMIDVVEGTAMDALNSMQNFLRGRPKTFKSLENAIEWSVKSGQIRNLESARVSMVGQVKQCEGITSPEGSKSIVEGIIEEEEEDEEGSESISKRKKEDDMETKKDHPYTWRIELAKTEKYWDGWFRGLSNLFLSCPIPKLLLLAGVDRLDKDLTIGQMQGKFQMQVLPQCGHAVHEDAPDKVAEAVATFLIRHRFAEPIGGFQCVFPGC
# Sequence of Bcl-2-like protein 1 (Homo sapiens) (Q07817 whole entry, looked up): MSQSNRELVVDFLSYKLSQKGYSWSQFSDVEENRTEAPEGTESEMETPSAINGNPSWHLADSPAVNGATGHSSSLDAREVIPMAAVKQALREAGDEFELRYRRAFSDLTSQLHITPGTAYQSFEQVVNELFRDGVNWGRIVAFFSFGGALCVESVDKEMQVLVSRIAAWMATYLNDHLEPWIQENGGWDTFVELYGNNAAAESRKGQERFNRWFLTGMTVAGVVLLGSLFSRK
# Sequence of Protein-arginine deiminase type-4 (Homo sapiens) (Q9UM07 whole entry, looked up): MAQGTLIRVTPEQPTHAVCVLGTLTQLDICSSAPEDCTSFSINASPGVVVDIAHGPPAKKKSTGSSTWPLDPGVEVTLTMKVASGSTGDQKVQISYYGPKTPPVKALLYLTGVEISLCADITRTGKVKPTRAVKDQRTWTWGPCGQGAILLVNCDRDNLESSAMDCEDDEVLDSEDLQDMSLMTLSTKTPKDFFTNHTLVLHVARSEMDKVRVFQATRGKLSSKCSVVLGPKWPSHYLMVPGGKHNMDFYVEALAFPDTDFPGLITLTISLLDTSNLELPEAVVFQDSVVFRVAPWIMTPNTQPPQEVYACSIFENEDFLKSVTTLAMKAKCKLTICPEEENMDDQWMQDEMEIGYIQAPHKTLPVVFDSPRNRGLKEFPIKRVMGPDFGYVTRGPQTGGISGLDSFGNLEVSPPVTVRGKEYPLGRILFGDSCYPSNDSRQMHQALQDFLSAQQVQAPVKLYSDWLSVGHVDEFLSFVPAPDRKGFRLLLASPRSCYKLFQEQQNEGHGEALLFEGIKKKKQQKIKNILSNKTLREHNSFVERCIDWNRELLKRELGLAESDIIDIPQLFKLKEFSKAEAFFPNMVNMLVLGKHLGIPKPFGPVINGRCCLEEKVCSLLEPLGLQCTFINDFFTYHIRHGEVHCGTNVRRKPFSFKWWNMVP
# Sequence of Platelet-activating factor acetylhydrolase (Homo sapiens) (Q13093 whole entry, looked up): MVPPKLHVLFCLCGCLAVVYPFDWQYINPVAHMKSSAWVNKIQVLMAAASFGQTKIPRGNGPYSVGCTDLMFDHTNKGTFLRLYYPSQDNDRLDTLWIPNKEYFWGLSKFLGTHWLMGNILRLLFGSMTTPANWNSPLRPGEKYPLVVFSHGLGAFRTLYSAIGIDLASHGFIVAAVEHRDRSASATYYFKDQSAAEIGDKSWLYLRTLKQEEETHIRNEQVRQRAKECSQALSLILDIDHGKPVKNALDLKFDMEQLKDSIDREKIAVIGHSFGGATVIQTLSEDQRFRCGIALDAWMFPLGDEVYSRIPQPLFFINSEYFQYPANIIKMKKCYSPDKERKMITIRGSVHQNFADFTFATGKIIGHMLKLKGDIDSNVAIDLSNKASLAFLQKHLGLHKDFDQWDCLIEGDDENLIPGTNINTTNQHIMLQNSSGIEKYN
# Sequence of Induced myeloid leukemia cell differentiation protein Mcl-1 (Homo sapiens) (Q07820 whole entry, looked up): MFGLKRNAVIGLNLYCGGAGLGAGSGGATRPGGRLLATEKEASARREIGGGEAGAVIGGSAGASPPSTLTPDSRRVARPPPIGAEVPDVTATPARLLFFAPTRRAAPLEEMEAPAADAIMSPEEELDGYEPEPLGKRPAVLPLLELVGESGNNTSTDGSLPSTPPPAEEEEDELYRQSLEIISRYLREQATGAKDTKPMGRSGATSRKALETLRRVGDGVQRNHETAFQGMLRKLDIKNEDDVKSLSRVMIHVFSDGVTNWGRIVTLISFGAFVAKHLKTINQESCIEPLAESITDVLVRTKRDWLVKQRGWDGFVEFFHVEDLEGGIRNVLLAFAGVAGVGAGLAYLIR
# Sequence of (Lyso)-N-acylphosphatidylethanolamine lipase (Mus musculus) (Q8VD66 whole entry, looked up): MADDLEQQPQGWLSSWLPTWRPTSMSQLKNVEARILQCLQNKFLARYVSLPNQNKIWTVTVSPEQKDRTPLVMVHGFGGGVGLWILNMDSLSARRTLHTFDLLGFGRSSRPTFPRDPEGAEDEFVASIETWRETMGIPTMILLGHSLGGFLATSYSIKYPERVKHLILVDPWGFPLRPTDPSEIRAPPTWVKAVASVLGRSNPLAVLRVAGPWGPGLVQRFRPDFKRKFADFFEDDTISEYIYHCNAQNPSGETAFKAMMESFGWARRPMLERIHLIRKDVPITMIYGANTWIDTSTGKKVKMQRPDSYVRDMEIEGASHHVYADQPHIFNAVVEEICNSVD
# Sequence of Lytic switch protein BZLF1 (Epstein-Barr virus (strain B95-8)) (P03206 whole entry, looked up): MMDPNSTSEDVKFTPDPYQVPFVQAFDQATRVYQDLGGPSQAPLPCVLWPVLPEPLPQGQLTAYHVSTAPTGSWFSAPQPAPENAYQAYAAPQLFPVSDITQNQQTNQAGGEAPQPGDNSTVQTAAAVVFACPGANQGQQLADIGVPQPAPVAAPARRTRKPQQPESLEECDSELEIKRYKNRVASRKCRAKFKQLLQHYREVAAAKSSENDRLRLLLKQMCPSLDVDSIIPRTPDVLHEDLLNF
# Sequence of Nuclear receptor coactivator 3 (Homo sapiens) (Q9Y6Q9 whole entry, looked up, the tested form may be a part): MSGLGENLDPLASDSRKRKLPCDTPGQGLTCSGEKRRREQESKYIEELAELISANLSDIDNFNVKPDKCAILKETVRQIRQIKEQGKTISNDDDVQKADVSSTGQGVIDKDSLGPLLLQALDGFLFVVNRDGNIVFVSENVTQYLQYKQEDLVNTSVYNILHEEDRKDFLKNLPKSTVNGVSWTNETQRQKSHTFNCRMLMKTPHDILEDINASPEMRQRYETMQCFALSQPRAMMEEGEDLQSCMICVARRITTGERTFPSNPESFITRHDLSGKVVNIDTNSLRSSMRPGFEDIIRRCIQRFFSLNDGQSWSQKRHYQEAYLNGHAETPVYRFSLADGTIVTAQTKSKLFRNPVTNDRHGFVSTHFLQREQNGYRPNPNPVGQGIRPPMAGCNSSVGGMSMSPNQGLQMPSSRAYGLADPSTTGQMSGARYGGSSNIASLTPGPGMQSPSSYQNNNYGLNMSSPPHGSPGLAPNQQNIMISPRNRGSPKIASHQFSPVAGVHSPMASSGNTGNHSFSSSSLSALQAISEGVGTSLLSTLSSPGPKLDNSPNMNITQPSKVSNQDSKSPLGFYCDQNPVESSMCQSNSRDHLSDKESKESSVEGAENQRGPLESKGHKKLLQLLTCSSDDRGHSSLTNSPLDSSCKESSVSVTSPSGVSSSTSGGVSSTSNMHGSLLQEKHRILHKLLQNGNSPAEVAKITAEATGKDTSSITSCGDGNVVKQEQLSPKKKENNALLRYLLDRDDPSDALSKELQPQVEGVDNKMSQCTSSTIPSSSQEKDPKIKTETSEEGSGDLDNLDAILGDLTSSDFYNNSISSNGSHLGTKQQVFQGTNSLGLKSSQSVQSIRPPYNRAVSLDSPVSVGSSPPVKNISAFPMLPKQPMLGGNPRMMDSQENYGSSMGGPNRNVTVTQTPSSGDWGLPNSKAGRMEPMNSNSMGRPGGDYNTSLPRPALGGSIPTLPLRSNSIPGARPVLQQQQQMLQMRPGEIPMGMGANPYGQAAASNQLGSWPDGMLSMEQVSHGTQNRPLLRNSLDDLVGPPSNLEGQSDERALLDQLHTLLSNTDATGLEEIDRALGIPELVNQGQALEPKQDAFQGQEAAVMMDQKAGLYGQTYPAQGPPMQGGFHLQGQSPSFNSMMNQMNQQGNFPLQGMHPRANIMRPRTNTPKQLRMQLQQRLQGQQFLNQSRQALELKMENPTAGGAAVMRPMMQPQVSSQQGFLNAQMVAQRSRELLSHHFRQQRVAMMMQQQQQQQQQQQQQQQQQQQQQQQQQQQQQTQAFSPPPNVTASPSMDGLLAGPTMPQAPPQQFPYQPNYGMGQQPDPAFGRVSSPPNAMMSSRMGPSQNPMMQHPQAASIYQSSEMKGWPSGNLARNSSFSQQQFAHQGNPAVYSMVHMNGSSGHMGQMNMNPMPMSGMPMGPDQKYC
# Sequence of COUP transcription factor 2 (Homo sapiens) (P24468 whole entry, looked up): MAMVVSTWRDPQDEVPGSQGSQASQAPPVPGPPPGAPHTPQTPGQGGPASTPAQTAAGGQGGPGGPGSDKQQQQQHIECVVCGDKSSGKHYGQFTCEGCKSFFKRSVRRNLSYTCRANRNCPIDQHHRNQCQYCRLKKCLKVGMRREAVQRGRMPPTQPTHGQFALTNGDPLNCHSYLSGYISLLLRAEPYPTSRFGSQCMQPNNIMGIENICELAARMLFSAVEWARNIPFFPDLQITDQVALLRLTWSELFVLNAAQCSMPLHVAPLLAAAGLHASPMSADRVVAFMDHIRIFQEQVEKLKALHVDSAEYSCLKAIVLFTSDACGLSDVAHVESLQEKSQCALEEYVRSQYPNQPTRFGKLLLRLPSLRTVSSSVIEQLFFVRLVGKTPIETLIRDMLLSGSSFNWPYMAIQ
# Sequence of Platelet-activating factor acetylhydrolase IB subunit alpha1 (Homo sapiens) (Q15102 whole entry, looked up): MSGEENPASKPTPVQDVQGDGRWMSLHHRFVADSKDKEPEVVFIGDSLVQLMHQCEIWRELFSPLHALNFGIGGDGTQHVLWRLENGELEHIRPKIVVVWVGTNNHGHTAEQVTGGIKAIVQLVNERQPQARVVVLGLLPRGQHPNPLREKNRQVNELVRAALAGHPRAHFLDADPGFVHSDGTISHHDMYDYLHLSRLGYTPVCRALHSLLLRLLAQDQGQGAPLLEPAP
compound,measurement,setting,value
Cc1cccc2cc3c(N)c(C(=O)N4CCCc5ccccc54)sc3nc12,inhibition,[1],4.65%
same,inhibition,[2],15.4%
same,inhibition,[3],12.7%
same,inhibition,[4],33.7% (active)
Clc1ccccc1CSc1nnc(-c2ccco2)c(-c2ccco2)n1,inhibition,[1],1%
same,inhibition,[5],23.6%
same,inhibition,[6],2.03%
same,inhibition,[7],27.6%
COc1ccc(-c2csc(NC(=O)COC(=O)Cc3ccc(Cl)cc3Cl)n2)cc1,inhibition,[1],3.19%
COc1ccc(/C=C/C(=O)OCC(=O)Nc2cccc(Oc3ccccc3)c2)c(OC)c1,inhibition,[1],47.3% (active)
O=C(N/N=C/c1sc(N2CCCCC2)nc1-c1cccs1)c1cccnc1,inhibition,[1],9.2%
same,inhibition,[8],12.7%
same,inhibition,[6],58.4% (active)
O=C(NC1CC1)c1ccc(-c2ccccc2)cc1,inhibition,[1],-4.72%
CC[N+](C)(CC)CCC[n+]1c(-c2ccccc2)c2cc(N)ccc2c2ccc(N)cc21,inhibition,[1],61.8% (active)
same,inhibition,[5],85.8% (active)
COC(=O)CSc1nccc(-c2cccs2)n1,inhibition,[1],-1%
CCOC(=O)c1cc2n(c1N)-c1ccccc1C2=O,inhibition,[9],91.1% (active)
same,inhibition,[10],106% (active)
CN(NC(=O)c1ccccc1F)c1nc(C(F)(F)F)nc2ccccc12,inhibition,[11],77% (active)
same,inhibition,[12],59.6% (active)
same,inhibition,[13],4.94%
same,inhibition,[14],2.71%
COc1ccc(-c2onc3ccc(C(C)=O)cc23)cc1,inhibition,[9],172% (active)
Cc1ccc(-c2cn3cc(C)ccc3n2)cc1,inhibition,[11],85% (active)
same,inhibition,[12],8.78%
same,inhibition,[15],45.9% (active)
same,inhibition,[16],69.2% (active)
same,inhibition,[17],20.1% (active)
same,inhibition,[18],43.9% (active)
COCCOC(=O)c1sc(=S)n(CCOC)c1N,inhibition,[1],19.6% (active)
same,inhibition,[9],85.4% (active)
same,inhibition,[10],131% (active)
same,inhibition,[19],21.3%
same,inhibition,[13],42.3% (active)
same,inhibition,[14],33.1% (active)
same,inhibition,[7],47.4% (active)
Cc1nc(NC(=O)c2cccc(Cl)c2)sc1-c1csc(Nc2cccc(Cl)c2)n1,inhibition,[1],9.74%
COc1ccc2nc(Nc3nc4cc5c(cc4s3)OCCO5)sc2c1,inhibition,[1],-9.21%
CCCCC(=O)Nc1nc(C)c(-c2csc(Nc3ccc(Cl)cc3)n2)s1,inhibition,[1],8.42%
Brc1ccc(C2=CC(c3ccco3)n3ncnc3N2)cc1 (stereo unspecified),inhibition,[9],52.9% (active)
same,inhibition,[10],75.9% (active)
COc1ccc(NS(=O)(=O)c2cc(NC(=O)CC(=O)c3ccc([N+](=O)[O-])cc3)ccc2C)cc1,inhibition,[1],44.3% (active)
same,inhibition,[19],-1.55%
same,inhibition,[6],28.7%
C/C(=N\Nc1cccc(C(=O)O)c1)c1ccc2c(c1)Nc1ccccc1S2,inhibition,[1],26.1% (active)
O=C(CCn1c(SCC(=O)c2ccccc2)nc2ccccc2c1=O)NCc1ccc(F)cc1,inhibition,[1],-13.1%
same,inhibition,[20],-0.06%
COc1cccc(C2Nc3cccc4cccc(c34)N2)c1,inhibition,[1],12.6%
CCCN1CC=C2C(C#N)=C(N)C(C#N)(C#N)C(c3cc(OC)ccc3OC)C2C1 (stereo unspecified),inhibition,[9],35.6% (active)
same,inhibition,[10],35.4%
O=C(C[n+]1cc(Br)cc2ccccc21)c1ccc(F)cc1,inhibition,[9],23%
same,inhibition,[10],22.2%
Oc1ccc(C2Nc3cccc4cccc(c34)N2)cc1,inhibition,[1],14.4%
same,inhibition,[19],12.9%
Cc1ccc(C2C3=C(Nc4[nH]n(-c5ccccc5)c(=O)c42)c2ccccc2C3=O)cc1 (stereo unspecified),inhibition,[1],56.8% (active)
c1ccc(CSc2nnc(-c3ccco3)c(-c3ccco3)n2)cc1,inhibition,[1],1.53%
same,inhibition,[9],13.9%
same,inhibition,[10],59.9% (active)
same,inhibition,[5],33.6%
same,inhibition,[21],33.6% (active)
O=C(Nc1ccc(-c2csc(Nc3cccc(C(F)(F)F)c3)n2)cc1)c1cccc(C(F)(F)F)c1,inhibition,[1],33.6% (active)
CN1C(=O)/C(=C/c2ccco2)SC1=Nc1cccc(C(=O)O)c1,inhibition,[22],-7.94%
same,inhibition,[23],0.8%
COC(=O)[C@H]1[C@H]2C[C@H]3c4[nH]c5ccccc5c4CCN3C[C@@H]2CC[C@@H]1O,inhibition,[22],22.7%
same,inhibition,[23],-1.66%
C=CCOc1cccc(C2C(C(=O)c3ccc(C)o3)=C(O)C(=O)N2c2nnc(C)s2)c1 (stereo unspecified),inhibition,[24],6.36%
same,inhibition,[25],5.97%
CN1c2ccc(C=O)c3c(C=O)ccc(c23)N(C)C1(C)C,inhibition,[20],18.5% (active)
same,inhibition,[6],46.9% (active)
same,inhibition,[26],27.9%
same,inhibition,[27],9.96%
same,inhibition,[28],13.7%
same,inhibition,[29],16.3%
same,inhibition,[13],15.3%
same,inhibition,[14],10.7%
same,inhibition,[7],20.4%
Oc1ccc2ccccc2c1N=Nc1nccs1,inhibition,[6],52.2% (active)
same,inhibition,[26],45.8% (active)
same,inhibition,[27],46.5% (active)
same,inhibition,[28],29.6%
same,inhibition,[29],55.1% (active)
same,inhibition,[7],64.9% (active)
Cc1cc2nc3c(=O)n(Cc4ccccc4)c(=O)[nH]c3nc2cc1N,inhibition,[9],198% (active)
same,inhibition,[24],66.8% (active)
same,inhibition,[25],8.2%
same,inhibition,[21],29.3% (active)
same,inhibition,[7],82.2% (active)
O=C(COC(=O)/C=C/c1cccs1)Nc1nc(-c2cccc(Br)c2)cs1,inhibition,[19],14.9%
COc1ccc(N2CC(C(=O)NCCN3C(=O)S/C(=C\c4cccnc4)C3=O)CC2=O)c(OC)c1 (stereo unspecified),inhibition,[9],-1.58%
same,inhibition,[10],-8.97%
same,inhibition,[21],0.49%
CCOC(=O)Cc1csc(NC(=O)c2sc3nc4c(C)cc(C)cc4cc3c2N)n1,inhibition,[19],23.4%
Cc1nn(Cc2ccccc2)c(C)c1CNC(=O)c1ccc(F)c(S(=O)(=O)N2CCOCC2)c1,inhibition,[9],9.04%
same,inhibition,[10],4.37%
same,inhibition,[20],3.62%
